Most compounds without a hit are left out; they make up all but 5.7% or so of the library.
NPSR antagonist: qHTS Assay for Antagonists of the Neuropeptide S Receptor: cAMP Signal Transduction | CHO-NPSR cells, cAMP TR-FRET, antagonist mode | Q6W5P4 | AID 1461, 2008 | Potency, µM (series often up to 38.3 µM), without a hit: top-dose activity change, negative = inhibition, actives largely listed as inhibitors | actives 1% (n = 220,000); further: nearly all actives have a fitted effect of over 50% in size
RORg inh: qHTS for inhibitors of ROR gamma transcriptional activity. Nuclear receptor ROR-gamma (Mus musculus), P51450. Drosophila S2 Gal4-RORgamma UAS-luciferase reporter, 20 h. Potency, µM (top dose mostly 53.6 µM), for inactives: top-dose activity change, negative = inhibition, hits mostly inhibitors. actives 5.4% (n = 310,000); further: nearly all actives have a fitted effect of over 60% in size
Target sequence (P51450 whole entry, looked up, the tested form may be a part): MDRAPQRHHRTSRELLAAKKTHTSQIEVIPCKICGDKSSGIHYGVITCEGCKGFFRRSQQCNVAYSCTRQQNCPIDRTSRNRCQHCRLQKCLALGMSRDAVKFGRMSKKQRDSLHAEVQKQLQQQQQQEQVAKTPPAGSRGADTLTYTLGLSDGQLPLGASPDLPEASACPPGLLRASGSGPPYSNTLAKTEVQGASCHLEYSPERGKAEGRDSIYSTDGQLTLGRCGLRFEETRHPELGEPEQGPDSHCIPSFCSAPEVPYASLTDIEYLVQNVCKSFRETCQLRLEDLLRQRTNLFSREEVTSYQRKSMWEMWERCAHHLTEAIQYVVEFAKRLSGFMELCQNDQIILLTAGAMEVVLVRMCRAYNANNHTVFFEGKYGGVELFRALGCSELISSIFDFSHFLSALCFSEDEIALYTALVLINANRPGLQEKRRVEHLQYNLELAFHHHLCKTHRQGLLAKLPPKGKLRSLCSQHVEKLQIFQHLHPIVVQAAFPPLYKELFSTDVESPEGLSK
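Schneider cells (Drosophila), stable Gal4 DBD–ROR gamma + UAS-luc; 1 hr cmpd preincubation; Cu2+ induction 700 uM final; 20 hr ambient; luminescence.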
B2AR arrestin: qHTS assay of beta-arrestin-biased ligands of beta2-adrenergic receptor; Beta-2 adrenergic receptor (Homo sapiens), P07550; beta-arrestin recruitment to beta2AR, cell-based reporter; Potency, µM (titrated, usually from 46.1 µM), inactives show top-dose activation, most hits filed as activators; actives 0.02% (n = 330,000);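 further: 0% = DMSO controls and full agonism = EC100 isoproterenol or metaproterenol; nearly all actives have a fitted effect of over 65% in size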
Gal4-VP16 FLuc: VP16 counterscreen qHTS for inhibitors of ROR gamma transcriptional activity. Potency, µM (titrated, usually from 53.6 µM), without a hit: at the top dose activity, negative = inhibition, actives largely listed as inhibitors. actives 3.5% (n = 310,000). AID 2546, 2010. Drosophila S2 Gal4-VP16 UAS-luciferase, luminescence, 20 h;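 further: Gal4-VP16 expression switched on by copper sulfate through the metallothionein promoter; nearly all actives have a fitted effect of over 50% in size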
* marks the source's active call; other numbers are inactive results; ? = inconclusive; nt = no result given; [ ] = another dose, or the depositor's remark. The call rests on the fitted dose curve; in most records, active means well fitted curve in the direction sought with a large enough effect; inconclusive means small, poorly fitted or top-dose-only effect, or another doubt; inactive means no such curve, though single readings can be large; an effect the other way counts as inactive or inconclusive. Unless noted, on the % scale 0 is the no-effect control and ±100 the full control effect; potency means the concentration at half of the fitted maximal effect.

SMILES	NPSR antagonist	RORg inh	B2AR arrestin	Gal4-VP16 FLuc
COc1ccccc1NC(=S)NCCc1c[nH]c2ccccc12	-16.4%[46.1 µM]	14.1µM*	-1.2%	?
COc1ccc(/C=N/NC(=O)c2cnccn2)c(OC)c1OC	-6.4%	3.1%	-0.9%	-1.4%
Cc1ccc2[nH]c3c(N4CCCCCC4)ncnc3c2c1	?	8.4%[0.365 µM]	0.3%	nt
Cc1cc(C)c(S(=O)(=O)Nc2ccc3c(c2)CCC3)c(C)c1	?	-11.9%	-0.3%	-16.0%
Cc1ccccc1NC(=O)C(=O)NCCc1c[nH]c2ccccc12	-5.5%	24.8%	-0.1%	8.3%
O=[N+]([O-])c1cccnc1N/N=C/c1ccccc1O	-20.1%	-25.8%	-0.1%	-4.4%
COc1ccc(CC(=O)NNC2=Nc3cccc4cccc2c34)cc1	-4.6%	8.91µM*	0.9%	-19.2%
Cc1cc(C2=NNC(=NC3CC3)SC2)c(C)n1-c1ccccc1F	-9.2%	1.12µM*	-0.7%	0.708µM*
O=C(N/N=C/c1ccc(-c2ccccc2Cl)o1)c1ccccc1	-34.6%	3.55µM*	0.3%	7.94µM*
Cc1ccc2nc(-c3ccc(NC(=O)CCN4C(=O)c5ccccc5C4=O)cc3)sc2c1	-37.2%	5.01µM*	-1.0%	7.08µM*
O=C(Nc1cc(Cl)ccc1N1CCCC1)C1=COCCO1	nt	nt	0.0%	nt
O=C(N/N=C/c1cn(CC(=O)N2CCOCC2)c2ccccc12)c1cccnc1	4.7%	10.1%	-1.1%	4.2%
C=CCNC(=S)NNC(=O)COc1cccc(Cl)c1	-5.7%[46.1 µM]	1.26µM*	-0.5%	8.91µM*
COc1cccc(CNC(=O)CCCCCn2c(=S)[nH]c3ccc(N4CCOCC4)cc3c2=O)c1	-4.9%	-12.7%	-0.3%	-18.1%
O=[N+]([O-])c1cccc(N/N=C/c2cc([N+](=O)[O-])ccc2O)c1	-39.3%	-35.2%	0.0%	-10.0%
CC(C)(C)OC(=O)NCCCCCNC(=O)c1[nH]cnc1C(=O)N[C@@H](Cc1ccccc1)C(=O)OC(C)(C)C	nt	nt	0.1%	nt
O=C(CCCn1c(=S)[nH]c2cc3c(cc2c1=O)OCO3)N1CCN(c2ccccc2F)CC1	-22.7%[46.1 µM]	12.6µM*	-0.2%	7.94µM*
N#Cc1c(NC(=S)NC(=O)c2ccccc2)sc2c1CCCC2	7.3%	6.31µM*	-0.7%	10µM*
O=C(NCCSCc1c(F)cccc1Cl)Nc1ccccc1	nt	39.6%	0.3%	27.0%
COc1ccc(N2C(=O)CC(N(CCc3ccc(OC)c(OC)c3)C(=S)Nc3ccccc3)C2=O)cc1 (stereo not given)	-8.2%	?	-1.4%	0.794µM*
COc1ccc(C)cc1N(CC(=O)NCCN1CCOCC1)S(=O)(=O)c1ccccc1	nt	nt	-0.2%	nt
COc1ccc(-c2nnc(NC(=O)c3ccc(S(=O)(=O)N4CCCc5ccccc54)cc3)o2)cc1	-15.9%[46.1 µM]	0.282µM*	-0.1%	0.501µM*
Cc1ccc(C(O)(COC(=O)C(C)C)COC(=O)C(C)C)c(O)c1	-18.1%	-105.9%	0.3%	31.6µM*
CN(Cc1ccccc1)C(=O)c1[nH]cnc1C(=O)N[C@@H](CCCCNC(=O)OC(C)(C)C)C(=O)OC(C)(C)C	46.7%	7.08µM*	-1.4%	?
CC1CCc2c(sc(NC(=S)NC(=O)c3ccccc3)c2C#N)C1 (stereo not given)	13.8%	-44.6%	-0.3%	-7.4%
SMILES	NPSR antagonist	RORg inh	B2AR arrestin	Gal4-VP16 FLuc
COc1ccc(C2CC(=O)Oc3c(C(CCN4CCOCC4)c4ccc5c(c4)OCO5)c(OC)cc(OC)c32)cc1 (stereo not given)	nt	-17.0%	nt	-17.3%
C=CC1=C(C)C2=NC1=CC1=NC(=CC3=NC(=CC4=NC(=C2)C(C)=C4CCC(=O)O)C(CCC(=O)O)=C3C)C(C=C)=C1C.[Zn]	nt	11.6%	nt	-17.2%
COc1cc2nc(CN(CCC(C)C)Cc3nc4cc(OC)c(OC)cc4c(=O)[nH]3)[nH]c(=O)c2cc1OC	0.2%[46.1 µM]	0.794µM*	0.4%	6.31µM*
CCCCNC(=S)NNC(=O)c1csc(C)c1CC	-1.0%	2.82µM*	-0.4%	-27.3%
COc1cccc(/C=N/NC(=O)C(=O)N/N=C/c2cccc(OC)c2O)c1O	3.8%	19.5%	0.2%	-7.2%
COc1ccc(-c2ccc(N(C)C)cc2)cc1C1C2C=CCC(C)C2C(=O)N1Cc1ccccc1 (stereo not given)	nt	-0.2%	nt	13.0%
O=C(N/N=C/C1CCCCC1)c1cc(Cl)ccc1O	-5.4%[46.1 µM]	12.6µM*	-0.1%	-14.4%
COC(=O)[C@H]1C[C@H]2CC[C@H](O)C[C@H]2N1Cc1c(F)cccc1Cl	nt	-3.7%	nt	-3.5%
Cc1cc(OCc2cc(C(=O)N(C)C3CCOCC3)no2)cc(C)c1Cl	nt	?	0.4%	?
O=C(CSc1nnc(Cc2cccs2)n1Cc1ccco1)Nc1cc(Cl)cc(Cl)c1	?	22.4%	-0.2%	-12.5%
CC(C)OC(=O)CC1C(=O)NCCN1C(=S)NC(=O)c1cccs1 (stereo not given)	?	2.51µM*	-0.9%	11.2µM*

Source: PubChem (National Center for Advancing Translational Sciences (NCATS))
